Screens (PubChem)
p53null 32C tox = selectivity test: cytotoxicity in p53 null cells, permissive temperature; H1299-neo p53 null cells, ATP luminescence, 24 h, 32C; Potency, µM (titrated, usually from 46.1 µM), for the others: top-dose activity change, negative = cytotoxicity, usual class: cytotoxic; actives 0.62% (n = 55,000);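 also: potency is read from the fitted curve at half-maximal effect; 0% = DMSO only and -100% = full killing by 100 µM tamoxifen; nearly all actives have a fitted effect of over 55% in size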
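H1299-neo, 600 cells/well; overnight 37C; cpd up to 46 uM, 24 h at 32C; ATPlite luminescence after 20 min RT; normalized to DMSO (0%) and tamoxifen 100 uM (100% kill); Hill-fit AC50.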
PMP22 txn = modulates PMP22 transcription in S16 Schwann cells; S16 Pmp22-F2sN Schwann cells, FLuc/NLuc coincidence luminescence, 24 h; Potency, µM (top dose mostly 57.5 µM), for the others: at the top dose activity change, negative = inhibition, most hits filed as inhibitors; actives 2% (n = 43,000); AID 1508649; active = clear falling dose curves in both reporters; inconclusive = both reporters move, but less clearly or upward; inactive = either reporter flat; the % is the NLuc reporter signal; also: potency is read from the fitted curve at half-maximal effect; % is scaled to controls: 0 for no effect and ±100 for the full control effect
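Transcriptional readout in edited S16(c9) cells: two luciferases reported from the Pmp22 locus, measured in turn after 24 h compound incubation.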
S16 F2sN tox = cytotoxicity in S16 Pmp22-F2sN Schwann cells; S16 Pmp22-F2sN Schwann cells (luciferase reporters placed in the Pmp22 gene) viability, CellTiter-Glo, 24 h; Potency, µM (highest dose often 57.5 µM), for the others: top-dose activity change, negative = cytotoxicity, actives largely listed as cytotoxic; actives 0.48% (n = 43,000); AID 1508642; also: potency is read from the fitted curve at half-maximal effect; % is scaled to controls: 0 for no effect and ±100 for the full control effect; nearly all actives have a fitted effect of over 65% in size
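Seed 500-1,000 S16 Pmp22-F2sN cells per well in phenol-red-free DMEM with 10% heat-inactivated FBS; pin-add 23 nL compound; incubate 24 h at 37C; add CellTiter-Glo, wait 15 min protected from light; read luminescence.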
pS6 MEF inh = inhibitors of mTORC1 signaling in Tsc2-/- p53-/- MEF cells; Tsc2-/- p53-/- MEF, phospho-rpS6 immunofluorescence/PI, 24 h; Potency, µM (titrated, usually from 38.3 µM), inactives show top-dose activity change, negative = inhibition, hits mostly inhibitors; actives 0.78% (n = 44,000);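 also: potency is read from the fitted curve at half-maximal effect; plate controls were DMSO for no effect and rapamycin for full effect; nearly all actives have a fitted effect of over 50% in size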
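Tsc2-/-, p53-/- mouse embryonic fibroblasts (empty-vector line) exposed to compound 24 hrs at 37 C, fixed, immunostained for phospho-rpS6 and counterstained with propidium iodide. Acumen laser scanning gives % positive cells from Alexa 488/PI ratio, thresholded using 7.5 nM rapamycin; PI count gives viability.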
p53null 39C kill = kills p53 null cells at the nonpermissive temperature. H1299 p53-null (neo) cells, 39C, ATPlite viability, 24 h. Potency, µM (highest dose often 46.1 µM), for inactives: at the highest dose activity, negative = cell killing, hits mostly cytotoxic. actives 0.97% (n = 55,000);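 also: potency is read from the fitted curve at half-maximal effect; 0% = DMSO only and -100% = full killing by 100 µM tamoxifen; nearly all actives have a fitted effect of over 50% in size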
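H1299 lung cancer cells, p53-null (H1299-neo) or expressing p53 A138V (H1299-p53A138V), were plated overnight at 37C, then exposed to compounds at up to 46 uM for 24 hr at 39C. Viability was read by ATP-based luminescence.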
NLuc sat counter = NanoLuc enzyme inhibition artifact for PMP22 screen. Potency, µM (titrated, usually from 57.5 µM), for inactives: top-dose activity change, negative = inhibition, usual class: inhibitors. AID 1508638. actives 4% (n = 690). shares compounds with PMP22 txn. Secreted NLuc enzyme (filtered S16 cell medium), Nano-Glo luminescence; also: potency is read from the fitted curve at half-maximal effect; % is scaled to controls: 0 for no effect and ±100 for the full control effect
NLuc Km counter = counter-screen for PMP22 expression modulators: NanoLuc inhibition at Km. shares compounds with PMP22 txn. secreted NLuc enzyme, coelenterazine luminescence, Km conditions. Potency, µM (titrated, usually from 57.5 µM), inactives show top-dose activity change, negative = inhibition, most hits filed as inhibitors. actives 5% (n = 690); also: potency is read from the fitted curve at half-maximal effect; % is scaled to controls: 0 for no effect and ±100 for the full control effect
FLuc ctr PMP22 = firefly luciferase enzyme inhibition artifact for PMP22 screen; Potency, µM (top dose mostly 57.5 µM), for the others: at the highest dose activity, negative = inhibition, hits mostly inhibitors; AID 1508640; shares compounds with PMP22 txn; purified P. pyralis FLuc, luminescence, 10 min; 690 tested, under 10 active; also: % of control where 0% means no effect
Target sequence (P08659 whole entry, looked up): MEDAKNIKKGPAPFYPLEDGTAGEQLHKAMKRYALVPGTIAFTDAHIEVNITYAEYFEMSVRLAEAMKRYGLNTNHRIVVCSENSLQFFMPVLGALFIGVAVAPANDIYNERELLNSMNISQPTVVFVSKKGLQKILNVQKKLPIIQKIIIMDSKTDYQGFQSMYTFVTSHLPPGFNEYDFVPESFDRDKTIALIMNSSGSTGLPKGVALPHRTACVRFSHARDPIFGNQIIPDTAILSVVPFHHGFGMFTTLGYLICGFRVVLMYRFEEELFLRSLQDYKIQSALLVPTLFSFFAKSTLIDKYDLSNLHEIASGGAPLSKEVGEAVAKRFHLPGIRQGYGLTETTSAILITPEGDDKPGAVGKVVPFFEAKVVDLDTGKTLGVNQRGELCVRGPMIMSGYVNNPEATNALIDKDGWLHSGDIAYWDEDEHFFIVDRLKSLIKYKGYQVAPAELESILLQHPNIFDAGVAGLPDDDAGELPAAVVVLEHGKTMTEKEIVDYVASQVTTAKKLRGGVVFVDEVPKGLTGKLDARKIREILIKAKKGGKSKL
S16 F2sN tox cnf = S16 Schwann cell cytotoxicity, confirmatory | shares compounds with PMP22 txn | S16 Schwann cells viability, CellTiter-Glo ATP luminescence, 24 h | Potency, µM (top dose mostly 57.5 µM), without a hit: at the top dose activity change, negative = viability loss, most hits filed as cytotoxic | actives 7% (n = 690) | AID 1508641; also: potency is read from the fitted curve at half-maximal effect; % is scaled to controls: 0 for no effect and ±100 for the full control effect
PMP22 txn conf = confirmation of modulators of PMP22 gene transcription in S16 cells | shares compounds with PMP22 txn | S16 Schwann cells Pmp22-F2sN, dual luciferase, 24 h | Potency, µM (doses to about 57.5 µM), without a hit: at the highest dose activity change, negative = inhibition, most hits filed as inhibitors | actives 22% (n = 690) | AID 1508646; active = clear falling dose curves in both reporters; inconclusive = both reporters move, but less clearly or upward; inactive = either reporter flat; the % is the FLuc reporter signal; also: potency is read from the fitted curve at half-maximal effect
PMP22 prot conf = confirmation of modulators of rat PMP22 protein expression. shares compounds with PMP22 txn. S16 Schwann cells Pmp22-HiBiT, luminescence, 48 h. Potency, µM (highest dose often 27.9 µM), without a hit: at the highest dose activity change, negative = inhibition, most hits filed as inhibitors. 95 tested, under 10 active. AID 1508647
Target sequence (P25094 whole entry, looked up): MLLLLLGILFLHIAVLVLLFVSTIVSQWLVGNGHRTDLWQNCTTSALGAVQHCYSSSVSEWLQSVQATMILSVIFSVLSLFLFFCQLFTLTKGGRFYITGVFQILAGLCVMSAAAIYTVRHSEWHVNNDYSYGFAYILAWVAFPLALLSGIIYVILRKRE
The depositor's hits bear a star; ? = inconclusive; nt = no result given; [ ] = remark or other dose. Hits are enriched below; roughly 3.2% of the tested compounds scored in any of these assays. Unless noted, calls follow the shape of the dose curve; as a rule, active = well fitted curve in the direction sought with a large enough effect; inconclusive = small, poorly fitted or top-dose-only effect, or another doubt; inactive = no such curve, though single readings can be large; an effect the other way counts as inactive or inconclusive.

SMILES	p53null 32C tox	PMP22 txn	S16 F2sN tox	pS6 MEF inh	p53null 39C kill	NLuc sat counter	NLuc Km counter	FLuc ctr PMP22	S16 F2sN tox cnf	PMP22 txn conf	others
COc1ccc(CNC(=O)CCCn2ccc3cc(S(=O)(=O)N4CCCC4)ccc32)cc1	-8.7%	?	?	-17.7%	-0.4%	nt	nt	nt	nt	nt
Cc1cccc(NC(=O)CCNS(=O)(=O)c2cccc3nonc23)c1	0.5%	3.4%	16.3%	-19.3%	-11.8%	nt	nt	nt	nt	nt
Fc1ccc(N2CCN(c3ncnc4c3nc3n4CCCCC3)CC2)cc1	-5.0%	?	0.8%	4.0%	-9.3%	nt	nt	nt	nt	nt
Cc1cc(C)c(NC(=O)Cn2c(=O)n(Cc3ccco3)c(=O)c3ccc(C(=O)NC4CCCC4)cc32)c(C)c1	1.0%	5.04µM*	13.6%	-6.7%	-4.2%	-13.4%	8.0%	-17.3%	21.7µM*	12.2µM*	PMP22 prot conf=17.4%
Cc1nn(C)c(C)c1S(=O)(=O)N(CC(=O)Nc1nccs1)c1ccc(C(C)C)cc1	2.9%	nt	nt	nt	16.9%	nt	nt	nt	nt	nt
O=C(NCCSc1c[nH]c2ccccc12)c1ccccc1Cl	1.2%	?	?	1.2%	-2.0%	?	?	-12.2%	1.2%	-24.6%
Cc1ccc(Cn2c(C)c3cnn(CC(=O)N4CCN(c5cc(C)ccc5C)CC4)c(=O)c3c2C)cc1	55.5%	11.9µM*	-16.5%	-4.6%	8.8%	-6.1%	15.3%	8.0%	-13.0%	-15.3%
CCc1ccccc1NC(=O)Cn1c(=O)n(Cc2ccc3c(c2)OCO3)c(=O)c2ccc(C(=O)NC3CCCCC3)cc21	1.1%	12.1µM*	11.7%	0.4%	31.0%	1.3%	4.7%	4.3%	-29.2%	11.1µM*
COc1ccc2[nH]cc(CCN=C(NC(=O)c3ccccc3C)Nc3nc(C)cc(C)n3)c2c1	7.0%[9.22 µM]	?	-4.3%	1.2%	4.1%	nt	nt	nt	nt	nt
COc1ccc2cc(CNc3ccccc3)c(=O)n(CC(=O)Nc3ccc(C)cc3C)c2c1	9.3%	-17.6%	-11.3%	7.36µM*	11.6%	nt	nt	nt	nt	nt
CCOC(=O)c1ccc(-c2ccc(/C=C(\C#N)C(=O)Nc3cccc(C)c3)o2)cc1	1.0%	?	3.3%	-7.4%	22.6%	?	-8.5%	-0.2%	-18.3%	17.2µM*
COc1ccc(CCNc2ncnc3onc(C)c23)c(OC)c1	-5.2%	4.01µM*	?	0.7%	-27.0%	-17.5%	4.4%	-17.2%	?	3.96µM*
O=C(c1cc2ccc3cccnc3c2[nH]1)N1CCN(c2ccc(Cl)cc2)CC1	-10.5%	-4.7%	-4.6%	2.2%	-14.8%	nt	nt	nt	nt	nt
COc1ccc(C)c2sc(N3CCN(C(=O)c4cccc(F)c4)CC3)nc12	-11.4%	?	?	-0.3%	8.1%	nt	nt	nt	nt	nt
O=C(Cn1cc(C(=O)c2ccco2)c2ccccc21)Nc1ccccc1C(F)(F)F	-27.4%	11.9µM*	-12.8%	-18.8%	-24.1%	-4.3%	3.4%	5.2%	16.3%	3.0%
Cc1ccc(C)c(N2CCN(CCCNC(=O)c3ccc4nc(C(C)C)oc4c3)CC2)c1	4.1%	11.2µM*	?	-6.4%	-13.3%	?	?	4.2%	?	?
O=C(COCc1cc(-c2cccs2)on1)Nc1cc(Cl)ccc1O	-8.6%	-11.1%	-15.5%	0.2%	-9.6%	nt	nt	nt	nt	nt
COc1ccc(-c2nnc(SCC(=O)NCc3ccccc3)nc2-c2ccc(OC)c(OC)c2)cc1OC	2.0%	7.27µM*	1.0%	-12.1%	1.0%	?	?	4.9%	-5.7%	?
COc1cccc(CNC(=O)c2nn(C)c3c2CSc2ccccc2-3)c1	0.1%	-13.5%	1.3%	1.6%	-18.8%	nt	nt	nt	nt	nt
Cc1cccc(NC(=O)CSc2nc(-c3ccccc3Cl)nc3c2Cc2c(CO)cnc(C)c2O3)c1C	-3.7%	-11.1%	-5.1%	-1.3%	-8.2%	nt	nt	nt	nt	nt
Cc1ccc(C)c(N2CCN(S(=O)(=O)c3ccc4c(c3)n(C)c(=O)c(=O)n4C)CC2)c1	2.7%	-28.6%	18.5%	-11.4%	-0.2%	nt	nt	nt	nt	nt
Cc1ccc(C)c(NC(=O)Cn2c(=O)n(Cc3ccccc3)c(=O)c3oc4ccccc4c32)c1	1.9%	18.9µM*	0.3%	-2.0%	-16.2%	-11.6%	-0.6%	-12.4%	?	?	PMP22 prot conf=?
O=C(Cn1c(=O)c2ccccc2n(CC(=O)Nc2ccccc2F)c1=O)NCCc1ccccc1	5.2%	-7.1%	0.1%	-11.7%	8.7%	nt	nt	nt	nt	nt
Cc1nn(Cc2ccc(Cl)cc2Cl)c(C)c1NC(=O)C1C2CCC(O2)C1C(=O)O (configuration not stated)	-6.1%	nt	nt	nt	-0.3%	nt	nt	nt	nt	nt
Cc1ccc(S(=O)(=O)c2nc(-c3ccc(F)cc3)oc2N2CCN(c3ccccc3)CC2)cc1	2.1%	0.3%	4.3%	-8.2%	4.8%	nt	nt	nt	nt	nt
COc1ccc(OC)c(NC(=O)c2c(NCc3sccc3C)sc3c2CCCCC3)c1	12.2%	11.3µM*	-9.9%	-13.6%	4.1%	?	13.7µM*	-11.0%	?	-24.4%
